Results as given in publication PMC4336329 (PLoS ONE, 2015).
In all, about 310,000 compounds went through this assay and about 14,000 (4.5%) showed an effect of 50% or more. Effects have a minus sign here. This excerpt belongs to a sample that is enriched for strong results.
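Note: peak tail current of the secondary pulse compared with the same well before compound.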

The compounds below were run against human ether-à-go-go-related gene (hERG) potassium channel (human, UniProt Q12809) (assay: primary screen, population patch clamp on CHO cells stably expressing hERG; higher = less effect of the substance).
Sequence of human ether-à-go-go-related gene (hERG) potassium channel (Q12809 whole entry, looked up): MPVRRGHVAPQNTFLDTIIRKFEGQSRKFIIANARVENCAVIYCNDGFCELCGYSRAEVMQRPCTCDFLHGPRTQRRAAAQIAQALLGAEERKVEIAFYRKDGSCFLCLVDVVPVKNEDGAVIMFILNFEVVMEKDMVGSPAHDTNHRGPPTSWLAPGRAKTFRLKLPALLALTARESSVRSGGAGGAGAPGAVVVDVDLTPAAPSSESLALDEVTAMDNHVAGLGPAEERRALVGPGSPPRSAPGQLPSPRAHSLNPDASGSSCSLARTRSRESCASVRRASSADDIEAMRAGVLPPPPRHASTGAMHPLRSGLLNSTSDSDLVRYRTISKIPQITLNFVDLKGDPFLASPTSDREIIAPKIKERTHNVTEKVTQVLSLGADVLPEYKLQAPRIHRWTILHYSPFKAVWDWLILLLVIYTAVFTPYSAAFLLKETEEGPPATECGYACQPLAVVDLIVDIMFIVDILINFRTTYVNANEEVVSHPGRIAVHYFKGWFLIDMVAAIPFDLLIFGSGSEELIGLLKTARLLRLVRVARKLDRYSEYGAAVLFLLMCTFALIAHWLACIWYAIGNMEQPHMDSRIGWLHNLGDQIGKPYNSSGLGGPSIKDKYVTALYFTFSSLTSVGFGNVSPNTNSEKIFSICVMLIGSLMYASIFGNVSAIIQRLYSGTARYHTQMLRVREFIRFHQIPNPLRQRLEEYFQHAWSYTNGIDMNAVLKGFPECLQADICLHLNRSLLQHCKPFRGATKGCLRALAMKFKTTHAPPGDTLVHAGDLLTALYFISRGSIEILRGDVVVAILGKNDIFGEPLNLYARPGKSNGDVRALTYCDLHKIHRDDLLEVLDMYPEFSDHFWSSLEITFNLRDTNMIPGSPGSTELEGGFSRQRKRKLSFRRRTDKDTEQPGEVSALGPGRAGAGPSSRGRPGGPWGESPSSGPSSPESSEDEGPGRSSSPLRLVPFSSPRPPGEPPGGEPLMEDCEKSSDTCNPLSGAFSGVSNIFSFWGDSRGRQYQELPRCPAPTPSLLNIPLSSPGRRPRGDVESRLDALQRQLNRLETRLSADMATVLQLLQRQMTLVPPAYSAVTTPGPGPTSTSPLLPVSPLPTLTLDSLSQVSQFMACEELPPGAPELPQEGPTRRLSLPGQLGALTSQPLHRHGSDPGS
With `CCC(=O)c1ccc(N2CCN(C(=O)c3ccccc3F)CC2)c(F)c1` the “hERG current change (%, negative = inhibition) at 10uM” value was -20.7%.
In the case of `CCOc1ccc(-n2c(C)nc3cc(C(=O)NCC4CCCO4)ccc32)cc1` (stereo not shown), the “hERG current change (%, negative = inhibition) at 10uM” value is reported as -15.2%.
For `CCCc1ccc(OCC(O)CN2CCN(c3ccccn3)CC2)cc1.Cl` (stereo not shown), the “hERG current change (%, negative = inhibition) at 10uM” value was -63.6%.
For `C=CCC1(CC=C)CCCN1C(=O)C1CCC(=O)N(CCc2ccccc2)C1` (stereo not shown), the “hERG current change (%, negative = inhibition) at 10uM” value was -12.5%.
In the case of `C/C(CC(=O)NC1CCCCC1)=N\NC(=O)COc1ccc(C)cc1Br`, the “hERG current change (%, negative = inhibition) at 10uM” value is reported as -22.8%.
`CC(=O)c1cc(CN2CCC(N3CCC(C(=O)N4CCCC4)CC3)CC2)cs1` was tested, and the “hERG current change (%, negative = inhibition) at 10uM” value was -2.23%.
In the case of `COCCn1c(-c2ccc(F)cc2)nc2oc3cc(OC)ccc3c(=O)c2c1=O`, the “hERG current change (%, negative = inhibition) at 10uM” value is reported as -19.6%.
With `CCN(CCCC(=O)c1ccc(F)cc1)CCc1ccccc1.Cl` the “hERG current change (%, negative = inhibition) at 10uM” value was -84.5%.
For `COc1ccc(C)cc1Nc1n[n+](-c2ccccc2)c(-c2cc(OC)c(OC)cc2Br)s1.[Cl-]`, the “hERG current change (%, negative = inhibition) at 10uM” value was -48.9%.
For `COc1ccc(S(=O)(=O)Nc2ccccc2C(=O)Nc2nc(-c3ccc(F)cc3)cs2)cc1OC`, the “hERG current change (%, negative = inhibition) at 10uM” value was -51.7%.
For `COc1cccc(CC2(CO)CCCN(Cc3cn[nH]c3-c3ccccc3)C2)c1` (stereo not shown), the “hERG current change (%, negative = inhibition) at 10uM” value was -49.9%.
`Cc1ccc(S(=O)(=O)N2CCN(c3ccc([N+](=O)[O-])c4cccnc34)CC2)cc1` was tested, and the “hERG current change (%, negative = inhibition) at 10uM” value was -9.52%.
`Fc1ccc(NC(=S)N2CCCC2)cc1` was tested, and the “hERG current change (%, negative = inhibition) at 10uM” value was -1.37%.
With `O=C(NCCc1ccccc1)/C(=C/c1ccco1)c1ccccc1` the “hERG current change (%, negative = inhibition) at 10uM” value was -13.8%.
`Cc1ccc(NC(=O)c2sc(N)nc2-c2ccc([N+](=O)[O-])cc2)cc1C` was tested, and the “hERG current change (%, negative = inhibition) at 10uM” value was 8.18%.
In the case of `COCCN1Cc2cc3cc(C)ccc3nc2SC1=Nc1ccc(OC)cc1`, the “hERG current change (%, negative = inhibition) at 10uM” value is reported as 7.73%.
With `CCO[C@@H]1OC(C(=O)Nc2ccccc2)=C[C@H](c2coc3ccccc3c2=O)[C@H]1CCCO` the “hERG current change (%, negative = inhibition) at 10uM” value was -50.9%.
For `CC(C)c1ccc(/C=C(\c2nc3ccccc3[nH]2)S(=O)(=O)c2ccccc2)cc1`, the “hERG current change (%, negative = inhibition) at 10uM” value was 8.64%.
With `COc1cc(/C=N\NC(=O)CNC(=O)C(c2ccccc2)c2ccccc2)ccc1O` the “hERG current change (%, negative = inhibition) at 10uM” value was -25.7%.
`CC(=O)c1cccc(Nc2cc(C)nc3c(C)cc(C)cc23)c1.Cl` was tested, and the “hERG current change (%, negative = inhibition) at 10uM” value was -56.1%.
`COc1ccccc1C(=O)NCCC(=O)NCc1ccccn1` was tested, and the “hERG current change (%, negative = inhibition) at 10uM” value was -2.66%.
With `CCc1ccc(N2CCN(CCNC(=O)Nc3ccccc3)CC2)cc1` the “hERG current change (%, negative = inhibition) at 10uM” value was -21.1%.
With `Cl.NCCSC1CC(=O)N(c2ccc(F)cc2)C1=O` (stereo not shown) the “hERG current change (%, negative = inhibition) at 10uM” value was 17%.
For `Cc1ccc(Nc2cc(C)nc3ccccc23)c(C)c1`, the “hERG current change (%, negative = inhibition) at 10uM” value was -42.8%.
For `CCOC(=O)C1CCCN(C(=O)c2ccc(Cl)cc2)C1` (stereo not shown), the “hERG current change (%, negative = inhibition) at 10uM” value was 0.557%.
`CN(CC(=O)Nc1ccccc1Cl)C(=O)COC(=O)C1CC1` was tested, and the “hERG current change (%, negative = inhibition) at 10uM” value was -2.87%.
`CCC1CCC2(CC1)NC(CO)(CO)CO2` (stereo not shown) was tested, and the “hERG current change (%, negative = inhibition) at 10uM” value was 8.52%.
For `Cc1ccc(C(=O)NCCCN2CCOCC2)cc1`, the “hERG current change (%, negative = inhibition) at 10uM” value was 3.81%.
In the case of `CN(Cc1cccc(Cl)c1Cl)c1ccc(S(=O)(=O)N2CCCCC2)cc1[N+](=O)[O-]`, the “hERG current change (%, negative = inhibition) at 10uM” value is reported as 5.82%.
In the case of `C=CC[N+]1(C)CC[C@]23c4c5ccc(O)c4O[C@H]2C(=O)CC[C@@]3(O)[C@H]1C5.[I-]` (stereo partly shown), the “hERG current change (%, negative = inhibition) at 10uM” value is reported as 17.8%.
In the case of `Cc1cccc(Cl)c1NC(=S)NCCc1ccccn1`, the “hERG current change (%, negative = inhibition) at 10uM” value is reported as 11.9%.
In the case of `O=C(Nc1ccccc1F)c1ccc(CN2CCN(c3ccccc3)CC2)cc1`, the “hERG current change (%, negative = inhibition) at 10uM” value is reported as -70.7%.
`COC(=O)CN1C(=S)N(c2ccc(OC)cc2)C(=O)/C1=C/c1cccs1` was tested, and the “hERG current change (%, negative = inhibition) at 10uM” value was 34%.
In the case of `O=C(Nc1ccc(CN2CCOCC2)cc1)c1cc(Cl)ccc1Cl`, the “hERG current change (%, negative = inhibition) at 10uM” value is reported as 0.807%.
For `COC(=O)c1sc(S(=O)(=O)NCCC(=O)O)c(C(=O)OC)c1C`, the “hERG current change (%, negative = inhibition) at 10uM” value was 5.17%.
For `O=C(NCCO)/C(=C/c1cccc([N+](=O)[O-])c1)NC(=O)c1ccco1`, the “hERG current change (%, negative = inhibition) at 10uM” value was 26.5%.
`C[C@@H](CN1C2=NC[C@H](Cc3ccccc3)N2C[C@H]1Cc1ccc(O)cc1)NC(=O)CCC1CCCCC1` was tested, and the “hERG current change (%, negative = inhibition) at 10uM” value was -71.2%.
In the case of `O=C1C2Sc3[nH]c(=O)sc3C(c3ccccc3)C2C(=O)N1c1ccccc1` (stereo not shown), the “hERG current change (%, negative = inhibition) at 10uM” value is reported as -2.84%.
For `O=C(O)C(Cc1c[nH]c2ccccc12)N1CCS(=O)(=O)CC1` (stereo not shown), the “hERG current change (%, negative = inhibition) at 10uM” value was 16.3%.
`Cc1cc(C)n(C(=O)CCC2COc3ccccc3O2)n1` (stereo not shown) was tested, and the “hERG current change (%, negative = inhibition) at 10uM” value was -76.6%.
In the case of `Cc1ccc2nc(Br)c3c(c2c1)OC(CBr)C3` (stereo not shown), the “hERG current change (%, negative = inhibition) at 10uM” value is reported as -33.6%.
With `Cc1sc(-c2ccncc2)nc1OC(=O)c1cc(Cl)cc(Cl)c1` the “hERG current change (%, negative = inhibition) at 10uM” value was 10.2%.
In the case of `Cc1ccc(NNC(=O)C(O)(c2cccc(C(F)(F)F)c2)c2cccc(C(F)(F)F)c2)cc1`, the “hERG current change (%, negative = inhibition) at 10uM” value is reported as -7.55%.
`CN1CCc2c(c3ccccc3n2C)C1.Cl` was tested, and the “hERG current change (%, negative = inhibition) at 10uM” value was 11.4%.
With `OCCC1CN(Cc2cccn2-c2cccnc2)CCN1Cc1ccccc1` (stereo not shown) the “hERG current change (%, negative = inhibition) at 10uM” value was -42.4%.
In the case of `Cc1nc(SCC(=O)NC2CCCCC2C)c(C#N)c(C)c1C` (stereo not shown), the “hERG current change (%, negative = inhibition) at 10uM” value is reported as -7.03%.
For `Cc1nc(-c2ccc(S(=O)(=O)N3CCOCC3)cc2)cs1`, the “hERG current change (%, negative = inhibition) at 10uM” value was 12.8%.
With `CCn1c(CC(=O)Nc2ccccc2F)nnc1SCC(=O)N1CCN(c2ccccc2)CC1` the “hERG current change (%, negative = inhibition) at 10uM” value was 1.15%.
With `CN1CCN(C(CNS(=O)(=O)c2ccc([N+](=O)[O-])cc2)c2ccc(F)cc2)CC1` (stereo not shown) the “hERG current change (%, negative = inhibition) at 10uM” value was -67.6%.
In the case of `C/C=C(\C)C(=O)NCCN1C2=NC[C@H](C(C)C)N2C[C@@H]1Cc1ccc(OC)cc1`, the “hERG current change (%, negative = inhibition) at 10uM” value is reported as -86.6%.
For `OC1CCN(C(=S)NCCc2ccccc2)CC1`, the “hERG current change (%, negative = inhibition) at 10uM” value was -0.627%.
With `O=C(c1ccc(-n2cnnn2)cc1)N1CCOCC1` the “hERG current change (%, negative = inhibition) at 10uM” value was -1.64%.
`COc1ccc(OC)c(NC(=O)Cn2cnc3c(cnn3-c3ccccc3)c2=O)c1` was tested, and the “hERG current change (%, negative = inhibition) at 10uM” value was -12.8%.
In the case of `CC1CCN(c2nc(N3CCCCC3)nc(N3CCCCC3)n2)CC1`, the “hERG current change (%, negative = inhibition) at 10uM” value is reported as 9.57%.
In the case of `CCCCNC(=S)N/N=C/c1ccccc1F`, the “hERG current change (%, negative = inhibition) at 10uM” value is reported as 2.81%.
